# Assay results published in PubChem BioAssay AID485313 (National Center for Advancing Translational Sciences (NCATS), 2010).
# The whole screen tested about 320,000 compounds, of which about 7,600 (2.4%) were called active. Another 3% or so got no clear call; they are omitted. Calls follow the shape of the dose curve; as a rule, active = well fitted activation curve with a large enough effect; inconclusive = small, poorly fitted or top-dose-only effect; inactive = no such curve, though single readings can be large or run the other way. The sample as a whole holds a higher share of actives than the screen did.
# Assay: qHTS Assay for NPC1 Promoter Activators; also: nearly all actives have a fitted effect of over 60% in size;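 as to activation: reporter is driven by a mutant NPC1 promoter; % of control where 0% means no effect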
# Details: Huh7 NPC1 promoter luciferase reporter, 24 h; series mostly up to 9.22 µM; activation: at the top concentration
# How it was run: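 Quantitative HTS used a cell-based reporter: Huh7 cells stably bearing the NPC1 promoter upstream of luciferase were treated with compounds for 24 h, and promoter activation was read as luminescence.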
# Potency is read from the fitted curve at half-maximal effect.
SMILES,activation,Potency
Cc1ccc(CN2CC(C(=O)N3CCN(S(=O)(=O)c4ccccc4)CC3)CC2=O)cc1 (stereo unspecified),0.0419% (inactive),
O=C(CNS(=O)(=O)c1ccc2ccccc2c1)Nc1ccc(F)c(F)c1F,-5.75% (inactive),
COc1ccc(OCc2cc(C(=O)N3CCCC3)no2)c2ccccc12,,3.16 µM (active)
O=C(Nc1cc2ccccc2oc1=O)C1CCCCC1,,0.447 µM (active)
Nc1nonc1C(=O)NCCc1ccccc1,-0.723% (inactive),
O=C(OCC(=O)N1CCN(C(=O)c2ccco2)CC1)c1ccc(Cl)c(Cl)c1,-4.56% (inactive),
CN(Cc1ccccc1)S(=O)(=O)c1nnc(NC(=O)c2ccccc2F)s1,1.08% (inactive),
COc1ccccc1C(CNC(=O)c1cccc(S(=O)(=O)Nc2ccc(F)cc2)c1)N(C)C (stereo unspecified),-2.49% (inactive),
O=C(CCN1c2ccccc2Sc2ccccc21)Nc1ccccc1,0.92% (inactive),
O=C(N/N=C/c1ccc2c(c1)OCO2)C(=O)N1CCCC1,26.8% (inactive),
O=C(NCc1ccc2c(c1)OCO2)c1ccc(Cl)s1,4.91% (inactive),
O=C(Nc1cccnc1)c1cc(Cl)ccc1Cl,-6.95% (inactive),
COc1ccc2c3c(c(=O)oc2c1)C1O[C@](CCCCN2C(=O)c4ccccc4C2=O)(Cc2c1ccc1ccccc21)O3,-3.07% [at 1.84 µM] (inactive),
Cc1ccc(OCC(=O)N2CCN(S(=O)(=O)c3ccc(Cl)s3)CC2)cc1C,1.41% (inactive),
Cc1c(NC(=O)CSc2nnc(-c3cccnc3)n2N)c(=O)n(-c2ccccc2)n1C,-4.26% (inactive),
COc1ccc(CCNC(=O)COC(=O)c2cc(=O)c3ccccc3o2)cc1,-3.16% (inactive),
Cc1ccc2c(CN3CCN(S(=O)(=O)c4ccccc4C(F)(F)F)CC3)cc(=O)oc2c1,-2.88% (inactive),
COc1ccc(Nc2ncc(F)c(N3CCOCC3)n2)cc1,,1.26 µM (active)
O=C(OCC(=O)N1CCOCC1)c1ccc2ccccc2c1,15.4% (inactive),
CCOc1ccc(S(=O)(=O)N2CCCCC2)cc1NC(=O)CN1CCCC1c1cccs1 (stereo unspecified),-18.7% (inactive),
S=C1NC(c2ccccc2)=NCN1c1ccc(Br)cc1,11.1% (inactive),
Cn1nc(-c2ccccc2)c2cc([N+](=O)[O-])ccc21,3.87% (inactive),

SMILES,activation,Potency
CC(C)(C)C(=O)Nc1ccc(-c2cn3cccnc3n2)cc1,,3.16 µM (active)
c1ccc2sc(NN=C3CCCC3)nc2c1,,1.41 µM (active)
COC(=O)c1c(NC(C)=O)sc(C(=O)Nc2ccccc2OC)c1C,-0.966% (inactive),
O=C(NNC(=O)c1cc2c(s1)CCCC2)c1ccccc1,21.2% (inactive),
C(=N/Nc1cc(N2CCOCC2)nc(N2CCOCC2)n1)/c1ccccc1,-0.933% (inactive),
O=C(c1cc(-c2ccc(Cl)cc2)on1)N1CCN(c2ccccc2)CC1,13.6% (inactive),
COc1ccc(CCNC(=O)COC(=O)C2CC2C)cc1 (stereo unspecified),-0.82% (inactive),
CN(Cc1ccccn1)Cc1nc(-c2ccc(Cl)cc2)no1,11.1% (inactive),
O=S(=O)(NCCCN1CCOCC1)c1ccc(F)c(Cl)c1,-5.25% (inactive),
O=C(Nc1ccc2oc(-c3ccccc3F)nc2c1)c1ccco1,,1.58 µM (active)
Cc1cccc(NC(=O)c2cccc(C(=O)Nc3cccc(C)c3C)n2)c1C,-3.28% (inactive),
Cc1nc(NC(=O)c2ccc3c(c2)OCCO3)ccc1Br,,1 µM (active)
CCc1ccc(OCC(=O)OC(C)C(=O)NC2CC2)cc1 (stereo unspecified),-4.04% (inactive),
CSc1ncccc1C(=O)Nc1nc2ccc(F)cc2s1,,0.126 µM (active)
O=C(c1cc2ccccc2o1)N1CCN(S(=O)(=O)c2ccc(Cl)s2)CC1,9.97% (inactive),
CC(Sc1nnc(-c2cccs2)n1C1CC1)C(=O)NCC1CCCO1 (stereo unspecified),-1.05% (inactive),
Cc1cc(/C=C(/C#N)C(=O)Nc2ccc(Cl)cc2)c(C)n1-c1cccnc1,11.6% (inactive),
COc1ccc(/C=N/Nc2nc3ccccc3o2)cc1OC,,2 µM (active)
CN(C)c1ccnc2sc(C(=O)c3ccccc3)c(N)c12,,2.51 µM (active)
N#Cc1ccccc1NC(=O)c1cccc(COc2ccc(Cl)cc2Cl)c1,,0.316 µM (active)
CCc1cc(C(=O)Nc2nnc(C3CC3)s2)sc1C,29.4% (inactive),
C[C@@H]1NC(=O)[C@@]2(C)[C@@H](c3ccccc3)[C@H]3COc4ccccc4[C@@H]3N2C1=O,-0.11% (inactive),

SMILES,activation,Potency
COc1ccc2ccn(C)c2c1,0.38% (inactive),
CC(=O)Cn1cnc2c(cnn2-c2ccccc2)c1=O,20.1% (inactive),
COc1ccc(NC(=O)Cn2cc(C(=O)c3ccncc3)c(=O)c3cc(C)ccc32)cc1Cl,-0.38% (inactive),
CCOC(=O)c1c(CNCc2ccccc2F)c2sc(C)cc2n1C,-3.34% (inactive),
NS(=O)(=O)c1ccc(CNC(=O)c2cccc(S(=O)(=O)N3CCc4ccccc43)c2)cc1,-4.31% (inactive),
COC(=O)c1ccc(NCC(=O)N2CCCCCC2)cc1,27.8% (inactive),
CN(CC(=O)Nc1ccc(F)c(F)c1F)C(=O)C1CC(=O)N(C2CCCC2)C1 (stereo unspecified),0.171% (inactive),
COc1ccc(C)cc1NC(=O)c1cc(-c2ccccc2)nc2c1cnn2C(C)C,-0.793% (inactive),
Cc1cccc(OCCC(=O)OCc2csc(CC(=O)Nc3ccccc3C)n2)c1,-2.87% (inactive),
CC(C)Cc1nnc(NC(=O)CCNC(=O)c2ccccc2Cl)s1,0.264% (inactive),
CCN(C(=O)CSc1ncnc2sccc12)c1c(N)n(Cc2ccccc2)c(=O)[nH]c1=O,-2.5% (inactive),
O=C(CCc1ccccc1)Nc1cccc(-c2nnc(-c3ccco3)o2)c1,15.9% (inactive),
Cc1ccccc1N/N=C/c1ccc(N2CCOCC2)cc1,,3.16 µM (active)
CC(C)c1ccc(NC(=S)NC2CC3C=CC2C3)cc1 (stereo unspecified),,3.98 µM (active)
Cc1ccc(C(=O)Nc2ccc(NC(=O)c3cccs3)cc2)c(C)c1,-0.379% (inactive),
Cc1[nH]c2ccccc2c1C(=O)C(C)Sc1nnc(C2CC2)o1 (stereo unspecified),-0.654% (inactive),
CCCCNC(=O)OC(C)CNC(=O)OC (stereo unspecified),-1.68% (inactive),
NC(=O)NC(CC(=O)NNC(=O)c1ccccn1)c1ccc(Cl)cc1 (stereo unspecified),-0.18% (inactive),
COc1ccc(C(=O)OCC(=O)c2cc(C)n(CC3CCCO3)c2C)cc1[N+](=O)[O-] (stereo unspecified),0.532% (inactive),
COc1ccc(CNC(=O)c2cc(=O)c3c(C)cc(C)cc3o2)cc1,1.79% (inactive),
COCCN1C(=O)C(=O)/C(=C(/O)c2ccc(S(=O)(=O)N3CCCCC3)cc2)C1c1ccc(OC)c(OC)c1 (stereo unspecified),-1.34% (inactive),
CC(C)(C)c1ccc(/C=C/C(=O)Nc2ncccn2)cc1,,3.98 µM (active)

SMILES,activation,Potency
Cc1nn2cc(-c3ccc(Cl)cc3)cnc2c1Br,,2.24 µM (active)
O=[N+]([O-])c1cccc(/C=N/Nc2ncc(Br)cn2)c1,,2.82 µM (active)
CCOC(=O)N1CCN(C(=O)COC(=O)c2cccc(S(C)(=O)=O)c2)CC1,-11.6% (inactive),
Cc1cnc(NC(=O)C2CCCC2)s1,11.4% (inactive),
C=CCC(NC(=O)Cc1ccccc1)C(=O)NCCC (stereo unspecified),0.87% (inactive),
COc1ccccc1CNC(=O)CCCN1C(=O)NC2(CCCC2)C1=O,-1.89% (inactive),
Cc1cccc(C(=O)NCC(=O)OCC(=O)N(C)CC(=O)Nc2ccccc2Cl)c1,1.73% (inactive),
O=C(Nc1cccc(NC(=O)c2cccc(F)c2)c1)c1ccccc1,-0.197% (inactive),
COCc1nnc(NC(=O)c2ccc3c(c2)OCO3)s1,,2.82 µM (active)
COc1ccc(C(=O)NCc2nnc(SCCOc3ccccc3)n2C)cc1,-5.31% (inactive),
CC(C)C(=O)Nc1ccc2c(c1)oc1ccccc12,,3.55 µM (active)
COc1ccc(S(=O)(=O)N2CCN(CC(=O)NCC3(N4CCOCC4)CCCCC3)CC2)cc1,-1.5% (inactive),
CC1CCCN(C(=O)c2cc(-c3ccco3)nc3ccccc23)C1 (stereo unspecified),-2.25% (inactive),
OCC[C@H]1C[C@H](O)[C@@H](O)[C@]2(Cc3ccccc3CO2)O1,3.77% (inactive),
Cc1ccc(S(=O)(=O)N(C)C)cc1NC(=O)c1ccc(-n2cncn2)c([N+](=O)[O-])c1,-1.61% (inactive),
O=C(CN1CCN(c2ccccn2)CC1)N1CCc2ccccc21,-0.609% (inactive),
Cc1cc(C)nc(N/N=C/c2c(C)oc3ccccc23)n1,-5.87% (inactive),
O=C(CSC(=S)N1CCOCC1)c1cc(Br)cc(Br)c1O,-2.2% (inactive),
Cc1ccsc1C(=O)OCC(=O)Nc1cccc(F)c1,7.29% (inactive),
O=C(Nc1ccccc1)c1ccc2c(c1)OCCCO2,,0.501 µM (active)
C/C(=N\NC(=O)c1nc(C)cc(C)n1)c1ccccc1,,1.58 µM (active)
CC(C)NC(=O)N1CCN(c2ccncc2S(=O)(=O)N2CCCCC2)CC1,-6.15% (inactive),

SMILES,activation,Potency
CCOC(=O)N1CCN(S(=O)(=O)c2ccc3c(c2)C(C)C(=O)N3)CC1 (stereo unspecified),1.11% (inactive),
COc1cc(C(=O)Nc2ncccc2C)ccc1OCC(=O)N1CCOCC1,-2.59% (inactive),
COc1ccc2cc(C(=O)O)n(CC(=O)c3ccccc3)c2c1,-1.96% (inactive),
COc1ccccc1CC(=O)Nc1ccc([N+](=O)[O-])cc1OC,1.97% (inactive),
Cc1ccc(NC(=O)C2(N3CCC3=O)CCCCC2)cc1,-6.24% (inactive),
CCN(CC(=O)Nc1ccc(C)c(S(=O)(=O)N(C)C)c1)Cc1ccccc1,7.28% (inactive),
COc1ccc2c(c1OC)C(=O)N(c1ccc(O)cc1)C2,,2.82 µM (active)
Cc1cc(C)nc(Nc2n[nH]c(-c3ccccc3N)n2)n1,,0.447 µM (active)
O=C(CN1CCN(S(=O)(=O)c2ccc(Cl)s2)CC1)N1CCCCC1,-0.339% (inactive),
CSc1ccc(Cl)c(C(=O)OCC(=O)N2CCNC2=O)c1,-0.987% (inactive),
O=C(CN1CCc2ccccc2C1)Nc1cccc(S(=O)(=O)N2CCOCC2)c1,-0.546% (inactive),
CC(=O)Nc1ccc(NC(=O)COc2ccc(-c3ccccc3)cc2)cc1,4.85% (inactive),
Cc1ccc(S(=O)(=O)N(CC(=O)Nc2cccc([N+](=O)[O-])c2)Cc2ccc(Cl)cc2)cc1,-0.0248% (inactive),
CCn1c(=N)n(CC(=O)c2cccc(OC)c2)c2ccccc21,,3.55 µM (active)
Cc1cccc(C)c1NC(=O)CNC(=O)c1ccc2c(c1)OCCO2,-1.52% (inactive),
Cc1ccnc(NC(=O)CNC(=O)c2ccccc2)c1,3.23% (inactive),
O=C(CCc1ccccc1Cl)Nc1ccc(S(=O)(=O)Nc2nccs2)cc1,0.222% (inactive),
Cc1ccc(Nc2nnc(SCC(=O)c3cc4ccccc4o3)s2)cc1C,-2.6% (inactive),
